Rows were chosen to be rich in hits. Some 8.7% of all compounds tested hit in one or more screens of this group.
G9a inh = G9a (human) methyltransferase inhibition; 8.8% of 350,000 active; AID 504332; Potency, µM (doses to about 102 µM), inactives show at the top dose activity, negative = inhibition, hits mostly inhibitors; G9a H3K9 monomethylation, AlphaScreen, 2 h; Q96KQ7; note: % is set by controls: 0 for no effect and ±100 for the full control effect; nearly all actives have a fitted effect of over 75% in size
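Using a bead-based AlphaScreen, monomethylated H3K9 product from 2 h room-temperature reactions (G9a 20 nM, peptide 500 nM, SAM 20 uM) was detected with 0.5 ug/mL rabbit anti-H3K9me1 antibody.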
Sfp PPTase inh = Sfp phosphopantetheinyl transferase inhibition. Potency, µM, without a hit: largest response in the series, negative = inhibition, actives largely listed as inhibitors. Q9F4F7. 3.5% of 310,000 active. Biochemical Sfp PPTase activity, qHTS;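 note: the enzyme is Sfp with the accession as filed and its product quenches rhodamine fluorescence; 0% = enzyme reaction without inhibitor and -100% = no enzyme wells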
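Compounds were incubated with enzyme (final 15 nM) for 15 min at room temperature before substrate addition started the reaction. Fluorescence at 525 nm excitation, 598 nm emission was recorded immediately and after 30 minutes.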
BAZ2B inh = BAZ2B (human) inhibition; Q9UIF8; AlphaScreen BAZ2B-H3K14Ac peptide displacement; Potency, µM (doses to about 114 µM), for the others: at the top dose activity change, negative = inhibition, usual class: inhibitors; 4.4% of 360,000 active; note: % is set by controls: 0 for no effect and ±100 for the full control effect; nearly all actives have a fitted effect of over 60% in size
Target sequence (Q9UIF8 whole entry, looked up): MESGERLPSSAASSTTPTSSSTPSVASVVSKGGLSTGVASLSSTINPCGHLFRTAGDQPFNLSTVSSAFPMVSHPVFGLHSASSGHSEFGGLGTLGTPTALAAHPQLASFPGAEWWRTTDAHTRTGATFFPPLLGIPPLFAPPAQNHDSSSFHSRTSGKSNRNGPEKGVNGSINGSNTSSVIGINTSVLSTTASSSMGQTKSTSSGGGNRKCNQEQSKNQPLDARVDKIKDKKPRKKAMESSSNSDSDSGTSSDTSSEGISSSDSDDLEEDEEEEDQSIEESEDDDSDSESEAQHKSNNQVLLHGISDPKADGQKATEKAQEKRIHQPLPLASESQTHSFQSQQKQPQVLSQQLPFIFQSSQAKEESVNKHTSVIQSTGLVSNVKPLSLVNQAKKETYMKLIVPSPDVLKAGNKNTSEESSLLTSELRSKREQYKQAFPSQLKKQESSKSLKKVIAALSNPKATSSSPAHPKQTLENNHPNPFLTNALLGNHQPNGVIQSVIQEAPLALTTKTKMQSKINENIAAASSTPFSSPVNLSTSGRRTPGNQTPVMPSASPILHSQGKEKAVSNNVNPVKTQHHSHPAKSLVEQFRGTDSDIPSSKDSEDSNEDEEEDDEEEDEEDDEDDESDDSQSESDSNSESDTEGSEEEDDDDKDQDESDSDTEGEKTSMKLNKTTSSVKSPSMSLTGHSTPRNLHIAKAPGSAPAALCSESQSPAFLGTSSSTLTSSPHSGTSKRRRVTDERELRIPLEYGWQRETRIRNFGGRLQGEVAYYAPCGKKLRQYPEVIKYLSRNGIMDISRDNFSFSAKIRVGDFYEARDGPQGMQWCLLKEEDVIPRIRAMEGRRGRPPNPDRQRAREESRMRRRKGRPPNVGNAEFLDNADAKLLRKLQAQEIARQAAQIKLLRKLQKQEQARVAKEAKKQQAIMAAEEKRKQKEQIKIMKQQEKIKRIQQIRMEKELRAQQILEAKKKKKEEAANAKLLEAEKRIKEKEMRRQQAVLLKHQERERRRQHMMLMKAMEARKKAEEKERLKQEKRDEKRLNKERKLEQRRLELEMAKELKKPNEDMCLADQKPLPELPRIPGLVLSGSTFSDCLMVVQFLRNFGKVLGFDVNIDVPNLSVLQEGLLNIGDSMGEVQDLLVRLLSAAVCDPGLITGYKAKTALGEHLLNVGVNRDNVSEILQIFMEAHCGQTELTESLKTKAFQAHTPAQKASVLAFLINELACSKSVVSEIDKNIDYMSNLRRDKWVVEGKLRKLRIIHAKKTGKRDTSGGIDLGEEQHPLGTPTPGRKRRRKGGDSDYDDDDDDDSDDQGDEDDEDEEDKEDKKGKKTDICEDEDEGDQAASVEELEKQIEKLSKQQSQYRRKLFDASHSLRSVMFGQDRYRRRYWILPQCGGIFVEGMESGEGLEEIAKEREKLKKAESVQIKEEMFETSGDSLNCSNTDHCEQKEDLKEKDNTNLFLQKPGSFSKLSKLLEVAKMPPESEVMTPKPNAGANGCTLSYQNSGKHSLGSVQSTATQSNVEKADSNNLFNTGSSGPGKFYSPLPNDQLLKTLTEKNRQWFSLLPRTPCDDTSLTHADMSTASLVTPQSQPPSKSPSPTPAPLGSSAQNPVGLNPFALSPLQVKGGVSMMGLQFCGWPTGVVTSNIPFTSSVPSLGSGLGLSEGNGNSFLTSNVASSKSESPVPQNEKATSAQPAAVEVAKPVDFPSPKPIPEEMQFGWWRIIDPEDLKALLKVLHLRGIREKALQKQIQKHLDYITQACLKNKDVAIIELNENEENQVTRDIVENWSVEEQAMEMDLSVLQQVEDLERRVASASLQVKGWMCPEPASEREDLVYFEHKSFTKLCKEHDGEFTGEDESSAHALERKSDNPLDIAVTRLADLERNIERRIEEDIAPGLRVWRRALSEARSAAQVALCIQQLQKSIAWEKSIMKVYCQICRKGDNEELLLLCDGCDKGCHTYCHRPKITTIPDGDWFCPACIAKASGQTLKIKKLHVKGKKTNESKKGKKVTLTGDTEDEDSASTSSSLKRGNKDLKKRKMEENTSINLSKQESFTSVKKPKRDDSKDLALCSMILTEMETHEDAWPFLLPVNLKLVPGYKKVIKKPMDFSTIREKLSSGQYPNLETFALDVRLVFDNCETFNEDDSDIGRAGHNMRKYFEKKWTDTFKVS
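Protein-peptide AlphaScreen: BAZ2B 50 nM, b-H3K14Ac 50 nM, 1x PBS pH 7.4 + 0.01% Tween-20. Preincubation 30 min RT; cpd 30 min RT (top 110 uM); beads 20 min RT, light-protected.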
JMJD2A Tudor inh = inhibitors of human JMJD2A Tudor domain | O75164 | AlphaScreen JMJD2A-Tudor / H3K4me3 peptide binding | Potency, µM (series often up to 114 µM), without a hit: top-dose activity change, negative = inhibition, most hits filed as inhibitors | 4.4% of 390,000 active | AID 504339; note: % is set by controls: 0 for no effect and ±100 for the full control effect; nearly all actives have a fitted effect of over 50% in size
HP1b binding inh = HP1-beta chromodomain-methylated histone interaction inhibition; 0.56% of 390,000 active; AlphaScreen HP1-beta / biotin-H3K9me3 peptide binding; P83916; AID 540317; Potency, µM (titrated, usually from 114 µM), without a hit: top-dose activity change, negative = inhibition, hits mostly inhibitors; note: nearly all actives have a fitted effect of over 70% in size
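Compound inhibition of the preformed complex between 50 nM HP1-beta and 50 nM biotinylated H3K9me3 peptide was read by AlphaScreen. Buffer was PBS pH 7.4 with 0.01% Tween-20. Incubations ran 30 min at room temperature, with 10 ug/mL donor/acceptor beads.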
ALOX12 inh = blocks human arachidonate 12S-lipoxygenase | P18054 | 1.1% of 580,000 active | Potency, µM (doses to about 108 µM), for the others: at the highest dose activity change, negative = inhibition, hits mostly inhibitors | purified 12hLO, xylenol orange hydroperoxide absorbance; note: % is set by controls: 0 for no effect and ±100 for the full control effect
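Hydroperoxide product was detected by ferrous iron/xylenol orange as the 573 to 405 nm absorbance ratio. Arachidonic acid at 40 uM (final) was turned over for 30 min at room temperature by 150 nM human 12hLO, pH 7.0 Hepes buffer, after 15 min compound preincubation.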
* marks the source's active call; other numbers are inactive results; i = inactive; ? = inconclusive; nt = not tested or not shown; [ ] = remark or other dose. Calls come from the whole dose curve; as a rule, active = well fitted curve in the direction sought with a large enough effect; inconclusive = small, poorly fitted or top-dose-only effect, or another doubt; inactive = no such curve, though single readings can be large; an effect the other way counts as inactive or inconclusive. Potency is the fitted concentration of half-maximal effect.

SMILES	G9a inh	Sfp PPTase inh	BAZ2B inh	JMJD2A Tudor inh	HP1b binding inh	ALOX12 inh
COc1cc(O)c(C(CCN2CCCC(C)C2)c2ccc(N(C)C)cc2)c(OC)c1 (stereo not drawn)	?	-7%	40µM*	25µM*	?	3%
COc1ccc(N2CCN(C(=O)COCc3cc(-c4ccc5c(c4)OCO5)on3)CC2)cc1	14µM*	-6%	?	-24%	4%	-9%
O=C(C1=C(O)C(=O)N(CCN2CCOCC2)C1c1ccc(F)cc1)c1cc2ccccc2o1 (stereo not drawn)	35µM*	21%	-24%	-25%	11%[57 µM]	?
Cc1cc(C)n(CCCN(C)Cc2cc3n(n2)CCNC3)n1	nt	nt	nt	nt	nt	33%
O=S(=O)(c1ccc(NC(=S)NC2CCCC2)cc1)N1CCCC1	nt	-8%	-17%	-33%	-7%	-21%
O=C(N[C@H]1CO[C@H]2[C@@H]1OC[C@@H]2n1cc(-c2ccccc2)nn1)c1ccc(C(F)(F)F)cc1	nt	nt	nt	nt	nt	3%
O=C(COc1ccccc1)N1C[C@@H](F)[C@@H](OCc2nc3ncccc3[nH]2)C1	nt	nt	nt	nt	nt	27%[176 µM]
O=C(c1ccccc1)c1cc2ccccc2oc1=O	11%	8%	0%	-15%	26%	2%
Cc1sc(NCc2ccccc2)nc1-c1ccccc1	nt	nt	nt	?	5%	nt
Nc1cccc2c(O)cc(S(=O)(=O)O)cc12	nt	nt	nt	10µM*	10µM*	nt
O=C(OCC(=O)N1CCCCC1)c1ccccc1-c1nc2ccccc2s1	nt	nt	nt	nt	nt	4%
NC(=O)[C@H](CC1CCCCC1)NC(=O)[C@@H]1CN(C(=O)c2cccnc2)CCN1C(=O)C1CCCCC1	nt	nt	nt	nt	nt	-9%
Fc1ccccc1-c1nc(NCc2ccco2)c2ccccc2n1	nt	-3%	?	-24%	-17%	-20%
Cc1cnc(-c2cccnc2)n1C1CCN(C(=O)c2ccncc2)CC1	nt	nt	nt	nt	nt	20%
C/C(Cn1cnc([N+](=O)[O-])n1)=N\NC(=O)c1cccc(F)c1	9%[59 µM]	10%	6%	?	16%	?
CCOC(=O)NC(=O)/C(C#N)=N\Nc1ccc(Cl)cc1	-25%	-7%	-37%	-23%	-9%	?
C/C(=N\NC(=O)CSCc1ccccc1Cl)c1cc(O)ccc1O	nt	?	40µM*	?	?	-29%
c1ccc(C2(CNc3ccccn3)CCCC2)cc1	50µM*	0%	9%	-10%	29%	-9%
COc1cccc(N/C=C/C(=O)c2ccc(Br)cc2)c1	nt	nt	nt	7%	80%	-21%
O=c1[nH]c(S)c(/C=C2\C=Nc3ccccc32)s1	14µM*	?	11µM*	?	?	-3%
Cc1nc2sc(C(c3cccs3)N3CCN(C(=O)c4ccco4)CC3)c(O)n2n1 (stereo not drawn)	40µM*	12%	-28%	-13%	50%	14%
Cc1ccc(NC(=O)CSC2=NS(=O)(=O)c3ccccc3N2Cc2ccccc2)c(Cl)c1	nt	nt	nt	nt	nt	-3%
CC(CNC(=O)NCc1ccc(F)cc1)CN1CCN(C)CC1 (stereo not drawn)	nt	nt	nt	nt	nt	13%
COc1ccc(C(O)Cn2ccsc2=NC(C)=O)cc1 (stereo not drawn)	50µM*	-11%	-29%	-3%	48%	?
Cc1cccc(C)c1OCC(=O)N/N=C/C=C/c1ccco1	32µM*	-21%	-18%	-29%	38%	?
SMILES	G9a inh	Sfp PPTase inh	BAZ2B inh	JMJD2A Tudor inh	HP1b binding inh	ALOX12 inh
CC(=O)Nc1ccc(C(=O)N2CCN(C3CCNCC3)C(=O)C2)cc1	nt	nt	nt	nt	nt	-9%[6.33 µM]
O=C(c1ccc(F)c(F)c1)N1CCCC(n2cc(-c3nc(C4CC4)no3)nn2)C1 (stereo not drawn)	nt	nt	nt	nt	nt	-13%
S=C(Nc1ccc(Cl)c(Cl)c1)N1CCOCC1	-10%[59 µM]	-8%	8%	-11%	28%	-3%
Cc1ccc(C(=O)Nc2nnc(-c3ccco3)o2)cc1	8%[59 µM]	13%	50µM*	?	24%	?
NNC(=O)c1nnsc1-c1csnn1	nt	nt	nt	79µM*	22%	-35%
CCc1ccc(C(=O)/C=C/c2ccc([N+](=O)[O-])o2)cc1	32µM*	-6%	?	?	?	?
O=C1NCc2ccccc2CC12CCN(Cc1ccc(F)cc1O)CC2	nt	nt	nt	nt	nt	2%[6.33 µM]
Cc1cc(/C=N/n2cnnc2)c(C)n1-c1ccc(C(=O)O)cc1	1%[59 µM]	21%	nt	-5%	35%	-3%
COc1cccc(-c2nnc(SC(C(=O)c3c[nH]c4ccccc34)c3ccccc3)n2C)c1 (stereo not drawn)	-3%[59 µM]	3%	2%	-4%	32%	-7%
CC(C)N(C(=O)[C@H]1C[C@H](CC(=O)NCCc2ccccn2)C(=O)N2CCc3c([nH]c4cc(-c5ccco5)ccc34)[C@]12C)C(C)C	nt	nt	nt	56µM*	-36%	-5%
Cc1cc(-c2ccc(N=Cc3sccc3C)c(C)c2)ccc1N=Cc1sccc1C	nt	nt	nt	nt	nt	-56%
Cc1ccc(C(C)C)c(OCc2nn(CC(=O)c3ccc(Cl)cc3)c3[n+]2CCCCC3)c1	-3%	32µM*	-10%	-29%	-4%	-14%
COc1ccc(-c2noc(-c3cccn3CC(=O)Nc3cc(C)ccc3C)n2)cc1F	nt	nt	nt	nt	nt	1%
O=C(O)CCCCCN1C(=O)C(O)=C(C(=O)/C=C/c2ccccc2)C1c1cccc([N+](=O)[O-])c1 (stereo not drawn)	45µM*	18%	?	-17%	27%	?
Cc1ccc(Cn2c(SCC(=O)N/N=C/c3ccc(C)o3)nc3ccccc32)cc1	?	56µM*	?	-15%	?	0%
NC(=S)N=Nc1c(O)[nH]c2cc(F)c(F)cc12	6%[59 µM]	45µM*	4%	-26%	20%	7%
Cc1cccc(NC(=S)N/N=C/c2ccc([N+](=O)[O-])s2)c1	?	6%	10µM*	56µM*	?	?
Cc1oc2cc(OCC(=O)N3CCC(C(N)=O)CC3)ccc2c(=O)c1Oc1ccccc1	nt	nt	nt	nt	nt	23%
Cc1cccc(NC(=O)CSCC(=O)N(C)CCOc2ccc(Cl)cc2)c1	56µM*	nt	-3%	-10%	23%	-20%
COc1cccc(CNC(=O)c2ccc3c(c2)NC(=O)CS3)c1	nt	nt	nt	nt	nt	2%
CCOC(=O)c1cc(CC)sc1N1C(=O)CC(Sc2ccccc2C(=O)O)C1=O (stereo not drawn)	1.8µM*	3.5µM*	63µM*	-26%	24%	?
CC(C)(C)c1ccc(/C=N/NC(=O)C[n+]2ccccc2)cc1	-2%	6%	-25%	-16%	5%	13%
O=C(O)Cc1sc(NCc2ccco2)nc1-c1ccccc1	nt	25µM*	?	-25%	12%	-7%
COCCn1c(-c2ccccc2F)n[nH]c1=S	?	-1%	22%	35µM*	44%	?

Bioassay records as filed in PubChem.
